# ChEMBL document CHEMBL3988442, “University of Dundee, Small-Polar-MMV Screening Library” (2021)
# Values joined by “and” are separate entries in the source; they are usually repeats but may differ in a detail not shown here. Identical values can stand only once. Screen size: about 67,000 compounds; about 40 (0.06%) showed an effect of 50% or more. Only a selection was taken, and strong results are over-represented in it overall.
# Target: T1, Coenzyme A biosynthesis bifunctional protein CoaBC (Mycobacterium tuberculosis (strain ATCC 25618 / H37Rv)) (UniProt P9WNZ1)
# T1 sequence (whole entry): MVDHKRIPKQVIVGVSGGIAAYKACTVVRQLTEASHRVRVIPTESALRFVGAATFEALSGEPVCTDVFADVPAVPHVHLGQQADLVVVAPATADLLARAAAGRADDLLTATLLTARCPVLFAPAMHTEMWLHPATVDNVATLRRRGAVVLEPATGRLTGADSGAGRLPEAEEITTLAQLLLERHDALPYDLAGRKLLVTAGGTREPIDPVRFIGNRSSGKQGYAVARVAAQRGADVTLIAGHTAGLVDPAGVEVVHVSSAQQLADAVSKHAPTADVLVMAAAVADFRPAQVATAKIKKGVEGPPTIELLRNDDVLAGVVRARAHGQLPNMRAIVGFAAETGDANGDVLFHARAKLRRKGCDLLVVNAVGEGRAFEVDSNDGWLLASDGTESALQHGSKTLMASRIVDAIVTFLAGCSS
# Assay: Biomol Green assay for MtCoaBC inhibitor, OD650 read
# Format: functional
# Set-up: scale not given: in the data most compounds retested in dose-response had high values
# Conditions: 30 µM
row,Structure (SMILES),Percent Effect
1,c1csc(CN2CCO[C@H]3[C@H](OCCN4CCCC4)CC[C@@H]32)n1,5.46%
2,CNC(=O)[C@H]1C[C@@H]2CN(Cc3cccnc3OC)C[C@@H]2N1C(C)C,1.06%
3,Cc1nonc1C(=O)N1CC[C@@]2(O)CCN(C3CCCCC3)C[C@H]2C1,10.8%
4,COc1ccc(NC2(C(=O)N3CCn4cncc4C3)CCCC2)cc1,8.96%
5,O=C1NCCO[C@H]2CN(C(=O)c3cccs3)CC[C@@H]12,2.96%
6,Cc1noc(C)c1CN1C[C@@H]2COC[C@H](C(=O)N3CCCCO3)[C@@H]2C1,0.259%
7,CCOCCN1CCN(CCc2ccc3c(c2)CCO3)CC1,-14.1%
8,COCCC(=O)N1C[C@H]2CC[C@@H]1CN(C1Cc3ccccc3C1)C2,2.15%
9,CNC(=O)N1CC[C@@H]2CN(Cc3cccc(Cl)c3)S(=O)(=O)[C@@H]2CC1,6.19%
10,Cc1ccc(N2CCO[C@H]3CN(Cc4cccnc4)C[C@H]32)nn1,3.85%
11,COc1cc(N2CC[C@@H]3O[C@H](C(=O)NCC4CC4)C[C@@H]32)ncn1,-0.37%
12,Nc1cc(O)nc(CCNC(=O)CC[C@@H]2CCCN3CCCC[C@H]23)n1,-3.91%
13,O=C(O)COc1ccc(CN2CCCC(CCc3ccccc3)C2)cc1 (stereo unspecified),94.3% and 88.4%
14,COCCN1C(=O)[C@]2(CC[C@@H]3CN(S(=O)(=O)CC(C)C)C[C@@H]32)N=C1C,-3.81%
15,Cc1ccc(N2C[C@H]3CCC[C@@H](CN4CCOCC4)[C@H]3C2)nn1,4.17%
16,O=C(NCC1CCOCC1)[C@@H]1C[C@@H]2[C@@H](CCN2Cc2ccoc2)O1,2.96%
17,CC(C)NC(=O)[C@@]12CCO[C@@H]1CCN(Cc1ccc3c(c1)OCO3)C2,-0.976%
18,O=C1CC[C@H]2CN(c3ncc(F)cn3)CC[C@H]2N1CCc1c[nH]cn1,-3.02%
19,Cc1ccc(-n2c(COCC(=O)O)nc3c(C)cccc32)nc1,5.78%
20,Cc1cccc(C(=O)N2CCCC(c3noc(C)n3)C2)n1 (stereo unspecified),-20.7%
21,CN(Cc1ccco1)[C@@H]1CN(Cc2ccsc2)C[C@@H]2CCCO[C@@H]21,5.46%
22,O=S(=O)(CCCn1cncn1)Cc1ccc(F)cc1Cl,96.3% and 94.5%

row,Structure (SMILES),Percent Effect
1,Cc1cnc(N2C[C@H]3CCN(CC4CC4)C[C@@H]3C2)nc1,-28.5%
2,COc1cccc(S(=O)(=O)N2CCN(C)[C@@H]3CS(=O)(=O)C[C@@H]32)c1,-2.92%
3,COCCN1C(=O)CC[C@@H]2[C@H]1CCN2C(=O)N(C)C,12.9%
4,CC1CCN(C(=O)[C@@H]2CC[C@@H]3[C@@H](CCN3c3ncc(F)cn3)O2)CC1,-4.84%
5,CCOCC1CN(C(=O)N2CCCC2)Cc2cnn(C)c21 (stereo unspecified),-2.1%
6,COc1cnc(N2CCN(C)CC2)nc1-c1ccnn1C,5.52%
7,COc1ccc(CN2CCCC2)cc1Oc1ccc(NC(C)=O)cc1,1.65%
8,Cc1cccc2c1nc(COCC(=O)O)n2-c1ccsc1,5.35%
9,Cc1cccc(CN2CC[C@H]3[C@H]2CCN3Cc2cnn(C)c2)n1,-4.59%
10,COCc1nc2cc(NCc3cc[nH]n3)ccc2o1,10.3%
11,CNC(=O)N1CC[C@@H]2CN(Cc3ccccc3)S(=O)(=O)[C@@H]2CC1,1.48%
12,O=C(CC1CC1)N1CC[C@H]2[C@@H]1CCC(=O)N2c1cccnc1,5.4%
13,CC(C)c1nc(C(=O)N2C[C@H]3CC[C@@H]2CN(C2CCOCC2)C3)cs1,5.66%
14,CC1=N[C@@]2(CC[C@@H]3CN(C(=O)NCc4ccccc4C)C[C@@H]32)C(=O)N1,0.609%
15,Cc1ccc(NS(=O)(=O)c2cnn(Cc3ccccc3)c2)c(C(=O)O)c1,0.726%
16,Cc1cc(C(=O)NC2CCN(c3ncccc3C#N)CC2)no1,-0.609%
17,O=C(O)c1cc(-n2cc3c(n2)CCC3)cc(S(=O)(=O)NC2CCCC2)c1,-0.121%
18,CCc1cnc(N2C[C@H]3CN(Cc4ccc(OC)cc4)C(=O)[C@H]3C2)nc1,-3.75%
19,Cc1cn[nH]c1C1COCCN1Cc1ccsc1 (stereo unspecified),-1.45%
20,CCS(=O)(=O)N1CC[C@H]2CO[C@H](CN(C)C)[C@H]2C1,-0.203%
21,O=S(=O)(CCCn1cncn1)Cc1ccccc1Cl,0%
22,CCc1ccc(CN2CCN(CCOC)[C@@H]3CS(=O)(=O)C[C@@H]32)cc1,8.73%

row,Structure (SMILES),Percent Effect
1,CC(C)CCN1C[C@H]2C[C@H](C(=O)N3CCCC3)[C@@H](C1)O2,1.46%
2,Cn1cc(N2C(=O)CC[C@@H]3[C@H]2CCN3Cc2ccncc2)cn1,0.381%
3,CC(C)(C)OC(=O)NCC(=O)NCc1ccc(Cl)s1,7.73%
4,CCCc1cc(C(=O)N2C[C@H]3CC=C(C)C[C@H]3C2)ccn1,2.3%
5,CC(C)(C)N1CCCN(C(=O)c2csc(S(N)(=O)=O)c2)CC1,-6.17%
6,O=C(NCCC(=O)N1CCCC1)c1cccnc1,0.943%
7,COC[C@@]12CC[C@@H](N3CCOCC3)C[C@H]1CCN(c1cnccn1)C2,-5.95%
8,Cc1ccc(S(=O)(=O)NCCNC(=O)c2cncnc2C)cc1,5.91%
9,O=C1[C@H]2CN(C3CCOC3)C[C@H]2CN1c1ccccc1 (stereo partly specified),2.66%
10,CN1C[C@@H](F)[C@@H](OCc2nc3ccc(C#N)cc3[nH]2)C1,8.8%
11,Fc1cccc(O[C@@H]2C[C@H]3CN(Cc4ccccn4)CCN3C2)c1,0.483%
12,CNC(=O)[C@H]1C[C@@H]2CN(S(=O)(=O)c3ccc(C)cc3)C[C@@H]2N1C,1.63%
13,Cc1nc(CN2CC[C@H]3[C@@H]2CCC(=O)N3c2cnn(C)c2)cs1,-3.58%
14,CN1C(Cn2cccn2)C[C@@H]2CN(Cc3ccccn3)CC[C@@H]21 (stereo partly specified),-8.3%
15,COc1cc(CNC2CCc3nc(C)nn3C2)cc2c1OCCO2 (stereo unspecified),-5.17%
16,O=C1COC2(CCN(Cc3ccoc3)CC2)CN1CCn1cccn1,-3.75%
17,Cc1cnc(N2CCN(C)CC2)nc1-c1ccnn1C,5.03%
18,Cc1cc(CN2CCCC2)cc(Oc2ccc3c(c2)CC(CN)O3)c1 (stereo unspecified),3.85%
19,Cc1csc(CN2CC[C@H]3C[C@H](c4nc(C)no4)O[C@@H]3C2)n1,-2.84%
20,O=C(NC1CCN(C2CC2)CC1)c1cn(-c2ccc(Cl)cc2)nn1,3.19%
21,CC1CCCN(C(=O)c2csc(S(N)(=O)=O)c2)CC1 (stereo unspecified),-0.441%
22,COc1cccc(CN2C[C@H]3CC[C@H]2C3)c1OCCN1CCOCC1,4.29%
